From the supplement of paper PMC11732987, “Enantioselective OTUD7B fragment discovery through chemoproteomics screening and high-throughput optimisation” (Communications Chemistry, 2025)

What was measured:
Assay in all cases: log2 ratio of Biotin-Ahx-Ub-VS probe labelling (fragment/DMSO); higher = less target engagement (more negative = stronger competition), active = hit call of the paper (q ≤ 0.05, log2 ratio ≤ -1)
Conditions in all cases: compound concentration: 200 uM; treatment time: 3 h
USP34 = USP34 (UniProt Q70CQ2)
Chain of USP34 (Q70CQ2 whole entry, the tested form may be a part): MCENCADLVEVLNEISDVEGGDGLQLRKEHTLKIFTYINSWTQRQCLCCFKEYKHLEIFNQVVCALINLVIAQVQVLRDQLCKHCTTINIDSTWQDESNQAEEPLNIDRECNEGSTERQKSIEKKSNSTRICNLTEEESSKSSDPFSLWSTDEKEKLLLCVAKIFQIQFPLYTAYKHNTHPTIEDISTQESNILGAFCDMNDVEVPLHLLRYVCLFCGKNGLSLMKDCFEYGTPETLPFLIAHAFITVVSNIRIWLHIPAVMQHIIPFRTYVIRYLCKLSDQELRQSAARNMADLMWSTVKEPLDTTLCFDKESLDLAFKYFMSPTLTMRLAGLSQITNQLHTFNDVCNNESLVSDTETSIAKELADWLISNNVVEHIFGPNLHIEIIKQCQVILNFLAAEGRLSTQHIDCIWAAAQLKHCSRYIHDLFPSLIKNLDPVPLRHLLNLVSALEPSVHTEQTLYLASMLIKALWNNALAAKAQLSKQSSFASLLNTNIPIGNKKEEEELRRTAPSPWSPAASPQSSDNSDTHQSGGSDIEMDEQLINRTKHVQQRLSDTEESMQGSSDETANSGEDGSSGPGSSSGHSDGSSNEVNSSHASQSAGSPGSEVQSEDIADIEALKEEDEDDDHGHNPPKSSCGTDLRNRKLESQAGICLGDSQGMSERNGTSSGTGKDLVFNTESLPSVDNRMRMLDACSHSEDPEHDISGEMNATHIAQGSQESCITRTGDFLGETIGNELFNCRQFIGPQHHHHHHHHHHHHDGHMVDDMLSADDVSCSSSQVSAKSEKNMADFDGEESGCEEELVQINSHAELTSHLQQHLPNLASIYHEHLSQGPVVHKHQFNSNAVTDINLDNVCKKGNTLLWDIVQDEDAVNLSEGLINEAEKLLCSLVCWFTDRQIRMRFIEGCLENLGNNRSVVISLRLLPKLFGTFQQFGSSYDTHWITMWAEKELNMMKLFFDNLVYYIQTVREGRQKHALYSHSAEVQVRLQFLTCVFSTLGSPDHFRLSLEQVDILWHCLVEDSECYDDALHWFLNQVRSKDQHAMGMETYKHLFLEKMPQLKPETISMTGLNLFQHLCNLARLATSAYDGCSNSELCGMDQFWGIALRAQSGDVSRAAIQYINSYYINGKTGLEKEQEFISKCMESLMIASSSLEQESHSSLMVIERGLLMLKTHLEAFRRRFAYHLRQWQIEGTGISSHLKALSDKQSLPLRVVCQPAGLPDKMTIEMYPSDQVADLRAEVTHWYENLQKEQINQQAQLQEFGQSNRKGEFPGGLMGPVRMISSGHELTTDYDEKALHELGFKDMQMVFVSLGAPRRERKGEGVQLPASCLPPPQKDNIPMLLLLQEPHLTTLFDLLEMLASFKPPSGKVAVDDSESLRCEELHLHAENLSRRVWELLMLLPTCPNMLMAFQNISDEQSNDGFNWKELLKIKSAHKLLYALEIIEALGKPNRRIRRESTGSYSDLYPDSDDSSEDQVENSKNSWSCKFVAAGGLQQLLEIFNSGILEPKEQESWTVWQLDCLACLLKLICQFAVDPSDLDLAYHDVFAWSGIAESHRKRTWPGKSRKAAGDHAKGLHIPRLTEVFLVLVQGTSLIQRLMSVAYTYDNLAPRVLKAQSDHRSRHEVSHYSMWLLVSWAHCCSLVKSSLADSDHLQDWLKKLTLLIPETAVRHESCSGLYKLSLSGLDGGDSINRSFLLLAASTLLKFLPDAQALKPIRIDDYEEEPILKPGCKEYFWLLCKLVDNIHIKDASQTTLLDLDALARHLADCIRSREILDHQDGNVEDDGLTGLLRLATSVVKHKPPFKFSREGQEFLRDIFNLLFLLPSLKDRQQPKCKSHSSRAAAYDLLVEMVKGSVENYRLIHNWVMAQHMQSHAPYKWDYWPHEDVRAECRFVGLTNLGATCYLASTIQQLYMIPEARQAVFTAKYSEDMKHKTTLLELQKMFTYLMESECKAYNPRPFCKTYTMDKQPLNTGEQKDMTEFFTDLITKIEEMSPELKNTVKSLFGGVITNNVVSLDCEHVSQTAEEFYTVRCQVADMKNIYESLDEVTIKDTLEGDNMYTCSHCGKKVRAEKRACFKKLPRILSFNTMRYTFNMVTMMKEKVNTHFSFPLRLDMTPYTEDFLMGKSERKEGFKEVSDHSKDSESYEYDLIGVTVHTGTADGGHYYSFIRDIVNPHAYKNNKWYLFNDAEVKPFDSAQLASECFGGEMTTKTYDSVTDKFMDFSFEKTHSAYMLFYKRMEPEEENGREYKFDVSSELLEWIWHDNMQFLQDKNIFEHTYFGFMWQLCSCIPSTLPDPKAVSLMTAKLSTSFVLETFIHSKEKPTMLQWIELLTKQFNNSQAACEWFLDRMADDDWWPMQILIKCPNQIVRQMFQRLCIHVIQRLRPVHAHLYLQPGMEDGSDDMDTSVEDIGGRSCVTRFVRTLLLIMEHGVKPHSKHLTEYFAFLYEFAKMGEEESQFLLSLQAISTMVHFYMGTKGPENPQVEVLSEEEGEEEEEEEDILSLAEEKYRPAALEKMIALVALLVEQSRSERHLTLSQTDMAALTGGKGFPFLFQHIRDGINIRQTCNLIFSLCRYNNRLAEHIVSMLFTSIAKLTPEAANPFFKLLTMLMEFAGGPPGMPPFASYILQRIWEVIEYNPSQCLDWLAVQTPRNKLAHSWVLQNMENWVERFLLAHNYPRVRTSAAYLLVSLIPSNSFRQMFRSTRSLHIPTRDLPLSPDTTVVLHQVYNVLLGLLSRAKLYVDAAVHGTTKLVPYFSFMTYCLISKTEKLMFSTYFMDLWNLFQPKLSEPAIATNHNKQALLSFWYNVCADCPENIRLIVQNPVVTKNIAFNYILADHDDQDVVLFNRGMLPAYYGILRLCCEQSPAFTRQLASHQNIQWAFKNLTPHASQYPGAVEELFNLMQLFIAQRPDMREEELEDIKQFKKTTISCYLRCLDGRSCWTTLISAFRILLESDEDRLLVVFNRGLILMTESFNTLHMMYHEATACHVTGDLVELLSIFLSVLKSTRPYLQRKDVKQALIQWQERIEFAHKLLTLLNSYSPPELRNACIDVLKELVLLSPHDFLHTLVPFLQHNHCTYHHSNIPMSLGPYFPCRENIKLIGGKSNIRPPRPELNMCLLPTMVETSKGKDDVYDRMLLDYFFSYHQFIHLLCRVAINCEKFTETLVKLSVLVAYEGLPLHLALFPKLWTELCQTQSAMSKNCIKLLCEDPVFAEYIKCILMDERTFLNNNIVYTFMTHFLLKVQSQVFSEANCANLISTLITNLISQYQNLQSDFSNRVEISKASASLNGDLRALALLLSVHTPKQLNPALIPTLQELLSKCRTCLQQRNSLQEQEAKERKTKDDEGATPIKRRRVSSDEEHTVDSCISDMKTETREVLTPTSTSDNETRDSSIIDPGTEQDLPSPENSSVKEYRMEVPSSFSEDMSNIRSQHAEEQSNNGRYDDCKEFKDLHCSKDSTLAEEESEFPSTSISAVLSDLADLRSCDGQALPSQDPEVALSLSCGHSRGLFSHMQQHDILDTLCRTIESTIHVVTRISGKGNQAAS
Procedure, shortened: (§1)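 Fragment (200 µM) or vehicle was incubated for 3 h with triplicate HEK293T lysate samples of 495 µg, which were then treated with Biotin-Ahx-Ub-VS at 0.5 µM final for 1 h. Labelled DUBs were enriched on NeutrAvidin, digested with LysC and trypsin, and analysed by diaPASEF LC-MS/MS. Values are average log2 fragment/vehicle ratios from an unpaired t-test on global-median-normalised Spectronaut label-free quantities, using proteins with ≥2 unique peptides.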

USP36 = target: T1, USP36 (UniProt Q9P275)
T1 sequence (whole entry): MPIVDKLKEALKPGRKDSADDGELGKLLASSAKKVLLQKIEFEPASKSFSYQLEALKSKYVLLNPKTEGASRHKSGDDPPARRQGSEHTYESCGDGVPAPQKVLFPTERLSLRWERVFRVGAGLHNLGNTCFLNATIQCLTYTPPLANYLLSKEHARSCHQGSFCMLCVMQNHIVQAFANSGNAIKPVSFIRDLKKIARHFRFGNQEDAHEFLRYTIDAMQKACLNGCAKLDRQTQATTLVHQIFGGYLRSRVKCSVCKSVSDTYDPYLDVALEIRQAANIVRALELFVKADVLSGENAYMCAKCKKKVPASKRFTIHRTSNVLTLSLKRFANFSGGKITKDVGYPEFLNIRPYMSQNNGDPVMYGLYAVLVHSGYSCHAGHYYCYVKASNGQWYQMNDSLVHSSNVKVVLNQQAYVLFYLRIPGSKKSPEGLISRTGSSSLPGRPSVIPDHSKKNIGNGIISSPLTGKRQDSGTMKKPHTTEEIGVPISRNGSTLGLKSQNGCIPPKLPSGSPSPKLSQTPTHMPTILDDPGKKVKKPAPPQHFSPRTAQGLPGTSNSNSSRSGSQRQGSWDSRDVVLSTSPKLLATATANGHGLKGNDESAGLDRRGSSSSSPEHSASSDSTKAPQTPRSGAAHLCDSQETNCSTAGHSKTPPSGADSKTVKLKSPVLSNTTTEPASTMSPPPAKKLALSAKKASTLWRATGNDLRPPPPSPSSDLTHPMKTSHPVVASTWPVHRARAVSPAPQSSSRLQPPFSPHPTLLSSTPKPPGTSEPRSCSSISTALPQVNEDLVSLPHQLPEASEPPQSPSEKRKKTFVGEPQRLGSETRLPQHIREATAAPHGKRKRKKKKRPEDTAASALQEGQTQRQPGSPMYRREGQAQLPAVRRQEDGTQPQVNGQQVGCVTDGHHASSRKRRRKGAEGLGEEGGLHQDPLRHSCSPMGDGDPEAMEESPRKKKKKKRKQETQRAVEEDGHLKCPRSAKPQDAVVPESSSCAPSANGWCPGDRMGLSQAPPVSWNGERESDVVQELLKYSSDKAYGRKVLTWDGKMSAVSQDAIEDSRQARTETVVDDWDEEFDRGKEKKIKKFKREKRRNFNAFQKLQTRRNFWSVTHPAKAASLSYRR
Procedure, shortened: as §1

USP38 = target: T2, USP38 (UniProt Q8NB14)
T2 sequence (whole entry): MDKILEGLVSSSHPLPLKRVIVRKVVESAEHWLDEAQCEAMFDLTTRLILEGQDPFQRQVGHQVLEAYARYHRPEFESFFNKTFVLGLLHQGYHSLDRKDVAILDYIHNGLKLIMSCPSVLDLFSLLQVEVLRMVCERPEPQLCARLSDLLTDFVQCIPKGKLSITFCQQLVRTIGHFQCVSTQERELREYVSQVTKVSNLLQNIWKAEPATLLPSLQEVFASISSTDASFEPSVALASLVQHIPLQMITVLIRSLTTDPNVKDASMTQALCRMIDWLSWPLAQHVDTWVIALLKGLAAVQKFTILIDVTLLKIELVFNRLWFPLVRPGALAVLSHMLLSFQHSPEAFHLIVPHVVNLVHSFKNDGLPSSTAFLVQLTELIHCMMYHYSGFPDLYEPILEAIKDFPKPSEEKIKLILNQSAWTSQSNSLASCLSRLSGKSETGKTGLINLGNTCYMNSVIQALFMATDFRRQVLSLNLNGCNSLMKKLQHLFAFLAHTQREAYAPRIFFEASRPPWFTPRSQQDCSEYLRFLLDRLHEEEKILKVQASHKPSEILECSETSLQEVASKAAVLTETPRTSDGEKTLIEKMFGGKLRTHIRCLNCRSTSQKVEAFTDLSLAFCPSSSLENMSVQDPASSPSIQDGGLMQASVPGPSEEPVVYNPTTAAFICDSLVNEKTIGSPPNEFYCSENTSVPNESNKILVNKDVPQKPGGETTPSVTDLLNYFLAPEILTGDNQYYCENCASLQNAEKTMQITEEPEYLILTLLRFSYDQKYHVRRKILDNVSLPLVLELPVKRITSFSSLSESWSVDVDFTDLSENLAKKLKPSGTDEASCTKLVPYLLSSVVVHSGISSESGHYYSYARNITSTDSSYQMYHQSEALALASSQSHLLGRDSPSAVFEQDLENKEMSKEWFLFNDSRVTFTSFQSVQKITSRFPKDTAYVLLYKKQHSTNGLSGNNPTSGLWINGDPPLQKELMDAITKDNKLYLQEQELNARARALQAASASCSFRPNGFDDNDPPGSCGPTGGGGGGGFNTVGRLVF
Procedure, shortened: as §1

USP39 = target: T3, USP39 (UniProt Q53GS9)
T3 sequence (whole entry): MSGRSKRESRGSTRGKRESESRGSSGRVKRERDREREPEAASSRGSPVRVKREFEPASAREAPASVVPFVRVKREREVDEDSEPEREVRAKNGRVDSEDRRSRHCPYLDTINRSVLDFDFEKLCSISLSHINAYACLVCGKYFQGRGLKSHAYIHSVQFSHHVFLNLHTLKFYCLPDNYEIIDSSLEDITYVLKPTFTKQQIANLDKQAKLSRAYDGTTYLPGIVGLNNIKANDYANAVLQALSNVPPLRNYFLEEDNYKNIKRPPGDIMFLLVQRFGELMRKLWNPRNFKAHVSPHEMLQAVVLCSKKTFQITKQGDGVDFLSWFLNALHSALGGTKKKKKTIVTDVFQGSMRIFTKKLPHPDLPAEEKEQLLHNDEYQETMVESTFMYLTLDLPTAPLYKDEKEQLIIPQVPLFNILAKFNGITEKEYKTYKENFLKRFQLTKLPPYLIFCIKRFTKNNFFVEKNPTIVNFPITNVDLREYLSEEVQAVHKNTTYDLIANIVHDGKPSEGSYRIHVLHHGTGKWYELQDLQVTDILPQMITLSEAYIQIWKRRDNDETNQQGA
Procedure, shortened: as §1

USP4 = target: T4, USP4 (UniProt Q13107)
T4 sequence (whole entry): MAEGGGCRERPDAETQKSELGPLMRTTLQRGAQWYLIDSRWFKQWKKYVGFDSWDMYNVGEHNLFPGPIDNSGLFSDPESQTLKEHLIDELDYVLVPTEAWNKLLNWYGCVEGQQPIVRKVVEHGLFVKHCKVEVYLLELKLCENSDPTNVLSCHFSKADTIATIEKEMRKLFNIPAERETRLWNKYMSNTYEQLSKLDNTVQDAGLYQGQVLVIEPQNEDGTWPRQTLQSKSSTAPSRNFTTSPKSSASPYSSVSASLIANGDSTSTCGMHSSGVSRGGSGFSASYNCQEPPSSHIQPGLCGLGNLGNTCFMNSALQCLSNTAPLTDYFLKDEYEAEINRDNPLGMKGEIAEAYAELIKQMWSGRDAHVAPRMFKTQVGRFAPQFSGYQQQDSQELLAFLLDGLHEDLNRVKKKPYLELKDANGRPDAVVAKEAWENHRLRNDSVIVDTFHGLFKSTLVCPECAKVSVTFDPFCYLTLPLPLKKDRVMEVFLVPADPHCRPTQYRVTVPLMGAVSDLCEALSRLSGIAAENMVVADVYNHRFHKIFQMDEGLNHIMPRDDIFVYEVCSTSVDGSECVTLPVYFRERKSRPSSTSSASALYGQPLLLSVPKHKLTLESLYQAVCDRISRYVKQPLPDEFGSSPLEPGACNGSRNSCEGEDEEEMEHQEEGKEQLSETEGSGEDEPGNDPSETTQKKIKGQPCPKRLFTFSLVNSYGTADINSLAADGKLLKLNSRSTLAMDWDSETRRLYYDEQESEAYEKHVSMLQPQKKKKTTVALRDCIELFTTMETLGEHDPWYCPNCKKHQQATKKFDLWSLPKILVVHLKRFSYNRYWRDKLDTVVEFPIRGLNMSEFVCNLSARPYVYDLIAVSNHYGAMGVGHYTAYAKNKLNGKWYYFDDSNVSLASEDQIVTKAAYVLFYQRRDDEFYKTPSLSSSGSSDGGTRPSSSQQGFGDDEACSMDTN
Procedure, shortened: as §1

Measured: log2 ratio of Biotin-Ahx-Ub-VS probe labelling

CC(NC(=O)CCl)c1ccc2[nH]ncc2c1 (stereo not given)
inactive: USP34 -0.271 | USP36 -0.00241 | USP38 -0.222 | USP39 -0.146 | USP4 -0.324
